Eleven molecules from PubChem BioAssay (NCI) can be followed below.

Holding throughout (experiment): NCI-60 one-dose screen, 48 h (100 = growth as untreated, 0 = no growth, -100 = all killed)
Conditions in all cases: 10 µM unless noted

Experiment [1] deals with HCT-15 colon.
In experiment [2] the test system is HT29 colon.
Experiment [3] deals with SNB-75 CNS.
The test system of experiment [4] is SNB-19 CNS.
In experiment [5] the test system is U251 CNS.
In experiment [6] the test system is PC-3 prostate.
The test system of experiment [7] is SK-MEL-5 melanoma.
Experiment [8] has as its system UACC-62 melanoma.
In experiment [9] the test system is LOX IMVI melanoma.
Experiment [10] concerns SK-MEL-2 melanoma.
Experiment [11] has as its system EKVX NSCLC.
Experiment [12] concerns SN12C renal.
In experiment [13] the test system is UO-31 renal.
Experiment [14] has as its system TK-10 renal.
Experiment [15] deals with ACHN renal.
In experiment [16] the test system is CAKI-1 renal.
For experiment [17], the system named is A498 renal.
For experiment [18], the system named is CCRF-CEM leukemia.
Experiment [19] deals with MOLT-4 leukemia.
In experiment [20] the test system is SK-MEL-28 melanoma.

About 83,000 compounds went through this panel and 20% of them were active in at least one assay; those are over-represented in the sample as a whole.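 Percent growth is the endpoint: 0 to 100 indicates growth inhibition (40 means 60% inhibition), 0 means no net growth, and negative values indicate cell death.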 A number with no mark means an inactive call. Active and inactive are the calls of the source. The calls were made as follows: active = growth percent below 10; inactive = the rest.

As to `CCOC(=O)c1cnn2c3ccccc3n(S(=O)(=O)c3ccc(OC)cc3)c12`, the growth was 13% in experiment [1]; 11.6% in [2]; 61.3% in experiment [3]; 27.5% in [4]; 26.3% in experiment [5]; 35.7% in experiment [6]. In addition, the growth in experiment [7] was -15% (active); in experiment [8], 25.7%; in [9], 18.7%; in [10], 66.7%; in [11], 38.4%; in experiment [12], 22.2%. Further, the growth in experiment [13] is 46.7%; in experiment [14], 79.7%; in experiment [15], 35.4%; in experiment [16], 42.3%; in experiment [17], -3.19% (active); in experiment [18], 9.32% (active). Further, in experiment [19], the growth is 16.5%.

Turning to `COc1ccc(/C=C/c2c(C(=O)/C=C/c3ccc(Cl)cc3)c(C)nc3ccccc23)cc1`, the growth in [1] was -0.536% (active); in [2], 13.6%; in [3], 50.6%; in experiment [4] it was 25%; in experiment [5] it was 19.4%; in experiment [6] it was 29.2%. In addition, the growth was 39.2% in experiment [7]; -62.2% (active) in [9]; 23.8% in [20]; 45.7% in experiment [10]; 47.9% in [11]; 17.2% in experiment [12]. Further, the growth was -21.3% (active) in [13]; 56.2% in [14]; 13.5% in experiment [15]; 29.5% in experiment [16]; 39.6% in experiment [17]; 5.29% (active) in experiment [18]. Also, the growth in [19] is 4.01% (active).

Turning to `CCCCCCn1c(-c2ccc(C(=O)O/N=C(\N)c3ccc4ccccc4c3)cc2)nc(-c2ccccc2)c1-c1ccccc1`, the growth in experiment [1] is 49.3%; in experiment [2], 74.5%; in experiment [3], 16%; in [4], 68.9%; in [5], 50.2%; in experiment [6], 51.3%. Further, the growth is 68.2% in experiment [7]; 61.1% in [8]; 72.9% in experiment [20]; 88.6% in experiment [10]; 18% in experiment [11]; 45.6% in experiment [12]. In addition, the growth in [13] is -85.4% (active); in [14], 47.4%; in [15], 0.0407% (active); in experiment [16], 33.9%; in experiment [17] it was 51.4%; in [18] it was 18.5%. For the same molecule, the growth in [19] was 41.2%.

For the molecule `NS(=O)(=O)c1ccc(N=Nc2ccc(-c3nn4cc(-c5ccccc5)nc4s3)cc2)cc1`, the growth was 99.2% in experiment [1]; 99.1% in [2]; 86.1% in experiment [3]; 108% in experiment [4]; 99.7% in [5]; 94% in experiment [6]. The growth was 101% in experiment [7]; 96.9% in experiment [9]; 105% in experiment [20]; 96.7% in experiment [11]; 108% in experiment [12]; 89.4% in [13]. Besides, the growth in experiment [14] is 88.5%; in experiment [15], 99.8%; in [16], 85.9%; in [17], 97.5%.

For `COc1ccccc1/C=C1\Oc2cc(OCCN3CCC(Cc4ccccc4)CC3)ccc2C1=O`, the growth is 52.5% in experiment [1]; 31.2% in [2]; 83.6% in [3]; 90.8% in experiment [4]; 78.2% in [5]; 81.8% in [6]. The growth is 90.9% in experiment [7]; 70.7% in experiment [9]; 87.5% in [20]; 116% in experiment [10]; 86% in experiment [11]; 88.8% in experiment [12]. In addition, the growth is 94.5% in [14]; 105% in experiment [15]; 82.5% in [16]; 47.7% in experiment [17]; 70.7% in [18]; 72.2% in [19].

Consider `c1ccc(-c2nc3sc(-c4ccccc4)cn3n2)cc1`, for which the growth was 91.6% in experiment [1]; 90.3% in experiment [2]; 84.3% in experiment [3]; 88.5% in experiment [4]; 93.6% in experiment [5]; 63% in [6]. Besides, the growth in [7] is 80%; in experiment [9], 83.3%; in experiment [20] it was 107%; in [10] it was 94.7%; in experiment [11] it was 78.6%; in experiment [12], 79.5%. For the same molecule, the growth in experiment [13] is 46.9%; in experiment [14] it was 127%; in experiment [15], 85.5%; in [16] it was 90.8%; in experiment [17], 86%; in [18] it was 86.8%. The growth in experiment [19] is 88.6%.

With `CCOC(=O)Nc1ccc(-c2nc(-c3cccc(OCCN4CCOCC4)c3)c(-c3ccnc(Br)c3)[nH]2)cc1`, the growth in experiment [1] was 11%; in experiment [2], 8.48% (active); in experiment [3], 3.74% (active); in [4], 50.6%; in experiment [5], 26.5%; in experiment [6], 26.2%. Also, the growth is 38.1% in [7]; 32.9% in [8]; 30.6% in experiment [20]; 40.2% in [10]; 61.1% in experiment [11]; 59.9% in [12]. Further, the growth in experiment [13] is 21.5%; in [14], 87.4%; in experiment [15], 43.9%; in [17] it was 49.9%; in [18], 26.4%; in experiment [19], 7.57% (active).

In the case of `Cc1ccc2nc(NC(=O)CSc3nc(Cl)c(C#N)c(-c4ccccc4)n3)sc2c1`, the growth in experiment [1] is 99.8%; in [2], 102%; in [3], 95.9%; in [4], 96%; in experiment [5] it was 99.1%; in experiment [6], 89.5%. Further, the growth is 102% in experiment [7]; 94.3% in [9]; 103% in [20]; 102% in experiment [10]; 102% in [11]; 98.2% in experiment [12]. Moreover, the growth in experiment [13] was 80.7%; in experiment [14], 107%; in experiment [15], 102%; in experiment [16], 94.8%; in [17] it was 102%; in experiment [18] it was 105%. For the same molecule, the growth in experiment [19] was 104%.

For `NCCCNc1nc2ccccc2c2c(=O)c3cc(F)cc(Cl)c3sc12`, the growth in experiment [1] was 64.1%; in [2], 4.38% (active); in [3], 69.7%; in experiment [4], 89.4%; in [5], -63.9% (active); in experiment [6] it was 59.4%. For the same molecule, the growth in [7] was 98.3%; in experiment [8], 98.7%; in experiment [20], 107%; in experiment [10], 105%; in [11], 91.9%; in experiment [12], 82.7%. Moreover, the growth in experiment [13] is 58.4%; in experiment [14], 106%; in [15], 61.9%; in experiment [16], 63.1%; in experiment [17] it was 66.3%; in experiment [18], 6.83% (active). Moreover, the growth in experiment [19] is 77.7%.

In the case of `CN1C(=C2C(=O)OC(C)(C)OC2=O)CCC1C(=O)NCc1ccc(Cl)cc1Cl` (stereo not drawn), the growth is 101% in experiment [1]; 79.5% in experiment [2]; 107% in [3]; 97.7% in experiment [4]; 95.5% in experiment [5]; 83% in experiment [6]. Also, the growth in experiment [7] was 91.6%; in [9], 93.5%; in [20], 93%; in [10] it was 91.7%; in experiment [11], 97.5%; in experiment [12] it was 93.3%. Also, the growth is 85% in experiment [13]; 93.8% in [14]; 97% in experiment [15]; 95% in experiment [16]; 86.4% in experiment [18]; 94.6% in experiment [19].

For the molecule `CNC(=O)c1cc(-n2ccc3cc(NC(=O)c4ccc(N5CCOCC5)c(C(F)(F)F)c4)ccc32)ccn1`, the growth was 43.2% in experiment [1]; 25.1% in [2]; 85.9% in [3]; 81.1% in experiment [4]; 50.3% in experiment [5]; 18% in [6]. Besides, the growth was 24.6% in experiment [7]; 36.1% in experiment [9]; 82.2% in experiment [20]; 91.1% in [10]; 83.9% in experiment [11]; 64.3% in experiment [12]. The growth in experiment [13] is 50.2%; in experiment [14], 86.8%; in [15], 61.5%; in experiment [16], 63.6%; in [17], 25.9%; in experiment [18] it was 30.1%. Further, in experiment [19], the growth was 34.6%.
